Source: PubChem BioAssay (NCI)
“And” between values parts separate entries of the source, which are not always exact repeats. Equal values may be shown once. Compounds without any hit were thinned out: in the full panel of roughly 83,000, 20% have a hit.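 Note: values are percent growth. 100 is the growth of untreated cells, values between 100 and 0 indicate rising inhibition; between -100 and 0 indicates cell death.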 A number with no mark means an inactive call. The source made the active and inactive calls. The calls were made as follows: active = growth percent below 10; inactive = the rest.

What follows are molecules tested on HL-60(TB) leukemia (assay: NCI-60 one-dose screen, 48 h (100 = growth as untreated, 0 = no growth, -100 = all killed)). Conditions: 10 µM unless noted.

Row | Structure (SMILES) | growth
1 | COc1cccc(COc2ccc(/C=C3\Oc4cc(O)ccc4C3=O)cc2)c1 | 79.5%
2 | CC[C@]12C=CCN3CC[C@@]4(c5ccc(OC)cc5N(C)[C@H]4[C@@](O)(C(=O)OC)[C@@H]1OC(=O)CCCC[P+](c1ccc(F)cc1)(c1ccc(F)cc1)c1ccc(F)cc1)[C@@H]32 | -32.2% (active)
3 | COc1cc(NC(=O)c2cccc(C3CCc4c(cc(OC)c(OC)c4OC)O3)c2)cc(OC)c1OC (stereo not given) | 4.25% (active)
4 | O=c1[nH]c2ccccc2cc1CSc1ccc(Nc2nccc(-c3ccc4c(c3)OCO4)n2)cc1 | 97.4%
5 | CC1(c2ccccc2)NC(=O)N(CC(=O)Nc2ccc(C(=O)/C=C/c3ccccc3)cc2)C1=O (stereo not given) | 10.1%
6 | O=C(NN1C(=O)/C(=C/C=C/c2ccc([N+](=O)[O-])o2)SC1=S)c1ccncc1 | -30.4% (active)
7 | COc1ccc(CCC2c3c(cc4c(c3OC)OCO4)CCN2C)cc1 (stereo not given) | -37.5% (active)
8 | O=C(c1ccc([N+](=O)[O-])c([N+](=O)[O-])c1O)n1[nH]c(=O)c2ccccc2c1=O | 44.6%
9 | N#Cc1c(NC(=O)c2ccc(C(F)(F)F)c(Cl)c2)sc2c1CCC(=O)C2 | -14.4% (active)
10 | CC1=C(C)C(=O)C(N2CCSCC2)=CC1=O | 89.3%
11 | COc1cc(C2CC(c3cc(OC)c(OC)c(OC)c3)=Nc3c(N)nc(N)nc3N2)ccc1Oc1nc(Nc2ccc(F)cc2)nc(N(C)C)n1 (stereo not given) | 8.45% (active)
12 | O=C(CSc1nnc(-c2ccc(-c3nc4ccccc4[nH]3)cc2)o1)Nc1ccc(Br)cc1 | 43.1%
13 | COc1ccc(NC2=C(I)C(=O)C(C)=C(C)C2=O)cc1 | -35.7% (active)
14 | COc1ccc(/C=C/c2nc3ccccc3nc2Nc2cccc(C)c2)cc1 | 92.8%
15 | O=C(CN1CCN(c2ncnc3c2cnn3-c2ccccc2)CC1)Nc1ccc(Cl)cc1 | 58.6%
16 | CCOC(=O)c1sc(N/N=C(\C)c2ccc3c(c2)Nc2ccccc2S3)nc1C | 22.1%
17 | COc1nccnc1NS(=O)(=O)c1ccc(NC2=C(Cl)C(=O)c3nc(C)ccc3C2=O)cc1 | 100%
18 | CCN(CC)c1ccnc(CNCCSC(c2ccccc2)(c2ccccc2)c2ccc(OC)cc2)c1 | -34.3% (active)
19 | O=C1NC(=S)S/C1=C\c1cn(-c2ccccc2)nc1-c1ccc([N+](=O)[O-])cc1 | 9.92% (active)
20 | O=C(CN1CCN(c2ncnc3c2cnn3-c2ccccc2)CC1)Nc1nncs1 | -45.5% (active)

Row | Structure (SMILES) | growth
21 | CS(=O)(=O)Nc1cccc(-n2c(COc3ccc(OC(F)(F)F)cc3)nc3ccccc32)c1 | 111% and 95.1%
22 | Nc1nn2c(-c3cc4ccccc4oc3=O)ccnc2c1N=Nc1ccccc1 | 108%
23 | Cn1cc(-c2cc(N)n3nc(-c4c[nH]c5ccc(F)cc45)cc3n2)c2cc(Br)cnc21 | 33.2%
24 | COc1ccc(-c2cc(C(=O)NCc3ccccc3)nn2-c2ccc(S(C)(=O)=O)cc2)cc1OC | 97%
25 | O=c1ccc(Cn2c(C(F)(F)F)cc3c(Cl)ncnc32)c[nH]1 | -20.6% (active)
26 | Cc1ccc(C(=O)CSc2nnc(-c3c[nH]c4ccccc34)n2-c2ccccc2)cc1 | 43.3%
27 | COc1ccc(Nc2ncnc3sc4c(c23)CCN(Cc2ccccc2)C4)cc1 | 68.2%
28 | CCC1(OC(=O)c2ccccc2SSCCOC(=O)CCCCC2SCC3NC(=O)NC32)C(=O)OCc2c1cc1n(c2=O)Cc2cc3ccccc3nc2-1 (stereo not given) | 76.7%
29 | O=C(NNC(=S)NCCc1ccccc1)c1ccc(OCc2nc3ccc(Cl)cc3[nH]2)cc1 | 88.9%
30 | Cc1ccc([C@H]2C(C(=O)c3ccc(Cl)cc3)C3(N[C@@H]2c2ccccc2)C(=O)Nc2ccc(Cl)cc23)cc1 (stereo not given in full) | 34.1%
31 | COC(=O)C(Cc1ccc(O)c(O)c1)NC(=O)C(CSC/C=C(\C)CCCC(C)CCCC(C)CCCC(C)C)NC(C)=O (stereo not given) | -22.9% (active)
32 | CC1[C@H]2[C@H](C[C@H]3[C@@H]4CC=C5c6sc(Nc7ccccc7F)nc6CC[C@]5(C)[C@H]4CC[C@@]32C)O[C@]12CC[C@@H](C)CO2 (stereo not given in full) | -41.9% (active)
33 | Cc1ccc2nc(-c3ccc(-c4nnc(SCC(=O)Nc5ccc(Br)cc5)o4)cc3)[nH]c2c1 | 55.6%
34 | CC(=O)Nc1cccc(Nc2nccc(N[C@@H](C)c3ccccc3)n2)c1 | 5.18% (active)
35 | O=C(N/N=C/c1ccc(-c2cccc([N+](=O)[O-])c2)o1)c1[nH]c2ccc(Br)cc2c1-c1ccccc1 | -36.5% (active)
36 | C=C1CC[C@@H]2[C@]3(C)COC(c4cn[nH]c4-c4ccc(C)cc4)O[C@@H]3CC[C@@]2(C)[C@@H]1C/C=C1/C(=O)OCC1O (stereo not given in full) | 7.26% (active)
37 | Cn1cc(-c2cc3nc(-c4cn(C)c5ncccc45)cc(N)n3n2)c2ccccc21 | -44.8% (active)
38 | CCOc1ccc2ncc(C#Cc3cncc(C(=O)Nc4ccc(CN5CCN(C)CC5)c(C(F)(F)F)c4)c3)n2n1 | 1.2% (active)
39 | C#CCOc1ccc(/C=N/Nc2nc(-c3cc4cc(Br)ccc4oc3=O)cs2)cc1OC | 71.1%
40 | COc1ccc(/C=C/c2nc3ccccc3c(=O)n2CC(=O)Nc2ccc(OC)cc2)cc1 | 82%
